Source: PubChem
EWS-Fli inh = inhibitors of EWS/Fli oncoprotein transcriptional activity | A673 NR0B1-luciferase reporter, viability-normalised | inhibition, % at 12.6 µM | 0.67% of 350,000 active;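 active = mean inhibition of at least 50% after viability correction, with every replicate also passing that limit; inconclusive = mean reaches 50% but only one of two replicates passes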;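 note: firefly luciferase signal divided by Alamar Blue viability fluorescence both relative to DMSO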
F508del corr = correctors of CFTR F508del function in bronchial epithelial cells; CFBE cells, YFP halide quenching; stimulated with forskolin plus potentiator P3; % fluorescence drop versus neutral controls; 0.36% of 350,000 active; activity (quench increase), % at 7.58 µM;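 active = mean added fluorescence quench of at least 8% versus neutral control, with both replicates also reaching 8%; inconclusive = only one of the mean or replicate conditions met; inactive = mean below 8% and not both replicates reaching 8%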;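 note: cells transiently co-express mutant CFTR-F508del with the halide-sensitive YFP; corrector assay measuring rescue of mutant channel to the surface after 24 h compound exposure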
LGR2 inh = inhibitors of bursicon-induced Drosophila LGR2 receptor cAMP signaling; 0.35% of 380,000 active; AID 720647; HEK293 LGR2, CRE-luciferase, bursicon-stimulated, 4 h; inhibition, % at 9.99 µM;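 active = drop in luminescence signal, shown as inhibition above about 50% in the replicate tests, limit read from the data, passing the limit was not always enough; inconclusive = probably only some replicates passing the limit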;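 note: agonist challenge used bursicon conditioned medium at about half maximal strength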
PAX8 reporter = PAX8 transcriptional activity inhibition. RMG-I TPO-luciferase reporter, SteadyGlo, 24 h. inhibition, % at 12.6 µM. 1.2% of 360,000 active;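 active = mean replicate inhibition at least 60% with every replicate also reaching 60%; inconclusive = only one of the two criteria is met; inactive = mean below 60% and not all replicates reaching 60%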;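 note: luciferase light reporting Pax8 driven TPO promoter activity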
Hits are given with their value; . = inactive; ? = inconclusive; / = no result shown; ! = not active in a repeat. Shown are actives, neighbours in structure and some others; about 1.8% of the full set was active somewhere.

SMILES	EWS-Fli inh	F508del corr	LGR2 inh	PAX8 reporter
COc1ccccc1C(=O)Nc1onc(C)c1C#N	.	18	.	.
N#Cc1ccc(NC(=O)Cn2c3[n+](c4ccc(C(F)(F)F)cc42)CCCCC3)cc1	.	.	.	.
CC1CCC2C(=O)N(c3ccc(S(=O)(=O)c4ccccc4)cc3)C(=O)C2C1 (configuration not stated)	/	/	.	.
O=C1C=C(NCc2ccccc2)CCC1	.	/	.	74
Cc1cccc(Nc2nc(N)nc(-c3oc4ccccc4c3C)n2)c1	.	12	.	.
COc1ccc(S(=O)(=O)Nc2ccc3c(c2)C(=O)N([C@H](C)CO)C[C@H](C)[C@H](CN(C)Cc2ccc(C(F)(F)F)cc2)OCCCC[C@H](C)O3)cc1	.	.	.	108
C[C@@H]1CN([C@@H](C)CO)C(=O)Cc2cc(NS(=O)(=O)c3cccs3)ccc2O[C@H]1CN(C)Cc1ccc(C(F)(F)F)cc1	.	.	.	91
Fc1ccc(/C=N/NC(=S)Nc2ccc(Cl)cc2Cl)cc1	53	10	.	.
COCc1[nH]nc2c1C(c1ccc3c(c1)OCO3)N(c1ccc(OC)cc1)C2=O (configuration not stated)	.	.	.	.
CCC(C(=O)Nc1c[nH]c(=O)[nH]c1=O)c1ccccc1 (configuration not stated)	/	/	.	.
Cc1ccc(S(=O)(=O)N(C)C[C@@H]2OCCCC[C@@H](C)Oc3ccc(NS(=O)(=O)c4ccc(Cl)cc4)cc3C(=O)N([C@@H](C)CO)C[C@@H]2C)cc1	.	8.6	.	.
COc1ccc2nc(C)cc(N/N=C/c3cccc(OC)c3O)c2c1	68	.	.	95
COc1ccc(N2CCc3c(C)nc4c(OC)cc(OC)cc4c32)cc1	.	11	.	.
C=C1C(=O)[C@]23C[C@H]1CC[C@H]2[C@]1(C)[C@@H](OC(C)=O)CC[C@@](C)(C(=O)O)[C@H]1C[C@@H]3O	.	8.6	.	101
CCN(CC)S(=O)(=O)c1cc(NC(=O)Cn2ncc(Cl)c(Cl)c2=O)ccc1C	.	.	.	93
COCCCn1c(SCC(=O)Nc2ccc(C)cc2)nc2ccccc2c1=O	.	.	.	.
CCOc1ccc(C(=O)NCC(=O)OCc2c(C)noc2C)cc1	.	.	.	72.9
C[C@@H]1CN([C@H](C)CO)C(=O)c2cc(NS(=O)(=O)c3ccccc3)ccc2O[C@@H](C)CCCCO[C@H]1CN(C)C(=O)Nc1ccc(C(F)(F)F)cc1	.	.	.	.
Cc1cccc(NC(=O)CN2CCN(C(=O)CN3C(=O)NC4(CC(C)CC(C)(C)C4)C3=O)CC2)c1C (configuration not stated)	.	8.8	.	.
COc1ccc(S(=O)(=O)Nc2ccc3c(c2)C(=O)N([C@@H](C)CO)C[C@@H](C)[C@H](CN(C)Cc2ccc(C(F)(F)F)cc2)OCCCC[C@H](C)O3)cc1	.	.	.	96
Cc1ccc([C@H]2C[C@H](O)[C@@H](n3cc(-c4ccc(F)cc4)nn3)CN2Cc2cccs2)cc1	53	.	.	.
O=C(NCc1ccccc1)[C@@H]1CCCN1C(=O)[C@H]1CCCN1C(=O)c1cc(F)cc(F)c1	.	.	.	.
O=C(O)c1cc(/C=C/c2ccc(N3CCOCC3)c([N+](=O)[O-])c2)nc2ccccc12	.	.	.	.
O=C(C[C@@H]1CC[C@H]2[C@@H](COC[C@@H](O)CN2Cc2cccc(F)c2)O1)NCC1CCCCC1	.	.	.	107
CCn1c2ccccc2c2cc(NC(=O)CSc3nnc(-c4ccccc4OC)n3N)ccc21	/	/	.	/
SMILES	EWS-Fli inh	F508del corr	LGR2 inh	PAX8 reporter
Cc1ccc(NC(=S)N(CCCN2CCOCC2)Cc2ccccn2)cc1	.	.	.	110
CN1/C(=C/c2cccc[n+]2CCO)Sc2ccccc21	.	.	.	.
COc1ccc(-c2cn(CC[C@@H]3CC[C@H](NC(=O)Cc4ccccn4)[C@@H](CO)O3)nn2)cc1	.	.	.	78.3!
C[C@H]1CN([C@@H](C)CO)C(=O)Cc2cc(NS(=O)(=O)c3cn(C)cn3)ccc2O[C@@H]1CN(C)S(=O)(=O)c1ccccc1	.	.	.	.
COc1ccc(/C=N/NC(=O)CCn2cnc(-c3ccccc3)c2-c2ccccc2)cc1	51	.	.	.
O=C(Nc1nnc(-c2ccco2)o1)c1cccc(N2C(=O)CCC2=O)c1	.	.	.	.
O=c1c(Br)c(N2CCCC2)cnn1-c1ccccc1	/	/	.	/
COc1ccc(NC(=O)N(C)C[C@H]2Oc3c(NS(=O)(=O)c4c(C)noc4C)cccc3C(=O)N([C@H](C)CO)C[C@H]2C)cc1	.	.	.	/
Clc1ccc(-c2cc(-c3ccccc3)on2)cc1	.	.	.	.
CCN(CC)CCNC(=O)c1ccc(NC(=O)c2cn(-c3ccccc3)nc2-c2cccs2)cc1	58	.	/	.
O=C(Nc1cccc([N+](=O)[O-])c1)c1ccc([N+](=O)[O-])o1	.	.	.	?
Cc1ccc(S(=O)(=O)Nc2ccc3c(c2)C(=O)N([C@@H](C)CO)C[C@@H](C)[C@@H](CN(C)S(=O)(=O)c2ccc(Cl)cc2)OCCCC[C@@H](C)O3)cc1	.	.	.	83
COc1cc2c(c(OC)c1OC)-c1ccc(OC)c(=O)cc1C(NC(C)=O)CC2 (configuration not stated)	64	.	.	96
Cc1cc(C)c(C(=O)/C=C/c2cccc3ccccc23)c(=O)[nH]1	.	.	67	99
COc1ccc(COc2cc(-c3cccc(OC)c3)nc3ccc(NC(=O)c4cccnc4)cc23)cc1	.	.	.	65.3
C[C@H](CO)N1C[C@H](C)[C@@H](CN(C)Cc2ccc(Cl)c(Cl)c2)Oc2ccc(NC(=O)CCCCCC(=O)Nc3ccccc3N)cc2CC1=O	?	.	.	.
C[C@@H](NC(=O)C[C@H]1CC[C@@H]2[C@@H](COc3ccc(NS(=O)(=O)c4ccc(Cl)cc4)cc3C(=O)N2C)O1)c1ccccc1	.	.	.	.
Cc1nc2ccc([N+](=O)[O-])cc2nc1C	.	.	.	.
O=C(COC(=O)CCN1C(=O)/C(=C\C=C\c2ccccc2)SC1=S)Nc1ccc(Br)cc1	.	.	.	.
CC(=O)Nc1ccc(NC(=O)C(C)Sc2nc3ccccc3c(=O)n2Cc2ccco2)cc1 (configuration not stated)	.	.	.	.
C[C@H](CO)N1C[C@H](C)[C@H](CN(C)Cc2ccc(C(F)(F)F)cc2)Oc2ccc(NS(=O)(=O)c3ccc(Cl)cc3)cc2CC1=O	59	.	.	.
Cc1ccc(S(=O)(=O)N(C)C[C@H]2Oc3c(NC(=O)NC(C)C)cccc3C(=O)N([C@@H](C)CO)C[C@H]2C)cc1	.	.	.	.
N#C[C@@H]1[C@@H](c2ccccc2-c2ccccc2F)[C@H](CO)N1C(=O)C1CC1	.	.	.	.
CCOc1ccc(-n2c(SCC(=O)Nc3ccc(CC)cc3)nc3n[nH]c(C)c3c2=N)cc1	.	.	.	.
COc1cc(C(=O)NCCCN2CCCC2=O)cc(OC)c1OC	.	.	.	/
SMILES	EWS-Fli inh	F508del corr	LGR2 inh	PAX8 reporter
CC(C)Cc1nc2oc3c(Cl)ncnc3c2c2c1CCC2	58	.	.	/
CCc1nc(N)nc(N)c1-c1ccc(NCCN)c([N+](=O)[O-])c1	.	.	.	.
COc1ccc(NC(=O)N2CCCCN3[C@H](C2)[C@H](c2ccc(C#Cc4ccccc4)cc2)[C@@H]3CO)cc1	.	.	/	.
COC(=O)c1ccsc1NC(=O)c1ccccc1	.	8.6	.	.
Cc1ccc(S(=O)(=O)N(C)C[C@H]2Oc3ccc(NC(=O)Nc4ccc5c(c4)OCO5)cc3CC(=O)N([C@@H](C)CO)C[C@@H]2C)cc1	.	.	.	.
Cc1c(Br)c([N+](=O)[O-])nn1C(C)C(=O)NCC1CCCO1 (configuration not stated)	.	.	.	.
Cc1ccc(NC(=O)CSC2=NN3CCCC(=O)N=C3S2)c(C)c1	.	9.7	.	.
Cc1nnc(Sc2cc(NCCCO)c([N+](=O)[O-])c3nonc23)s1	.	.	.	75.3
COc1ccc(Br)cc1/C=N/NC(=O)CNC(=O)C1COc2ccccc2O1 (configuration not stated)	/	.	.	.
CCn1c(SCC(=O)Nc2cc(C)on2)nnc1-c1ccc(C)cc1	.	.	.	.
